# PubChem BioAssay AID652117 (Broad Institute, 2013)
# Results with a measured potency or affinity are listed apart. A number with no mark means an inactive call.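 The calls were made as follows: active = compounds whose fitted half-maximal cell-killing dose is no more than twice the top tested dose; inconclusive = flat moderate loss of cell viability, or an unreliable curve fit; inactive = the rest.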
# Experiment: HeLa cell cytotoxicity, dose response, cytotoxicity control, ATP luminescence, dry powder (AID 652117)
# Conditions: HeLa viability, CellTiter-Glo ATP luminescence, 48 h; series mostly up to 26 µM; activity change, negative = cytotoxicity: at the top concentration
row,SMILES,"activity change, negative = cytotoxicity"
1,CCOC(=O)C1(Cc2cccc(OC)c2)CCN(Cc2ccc(O)c(Cl)c2)CC1,-11.2%
2,CCOC(=O)C1(CCOc2ccccc2)CCN(Cc2ccc(OC)c(Cl)c2)CC1,-13.4%
3,CCOC(=O)C1(CCOc2ccccc2)CCN(Cc2ccc(O)c(Cl)c2)CC1,-10.2%
4,CCOC(=O)C1(Cc2ccccc2)CCN(Cc2ccc(O)c(Cl)c2)CC1,-11.8%
5,CCOC(=O)C1(CCOc2ccccc2)CCN(Cc2ccc(OC)cc2)CC1,-18.1%
6,CCOC(=O)C1(CCOc2ccccc2)CCN(C(=O)OC(C)(C)C)CC1,-0.744%
7,CCN(C)C(=O)C1(CCOc2ccccc2)CCN(Cc2ccc(O)c(Cl)c2)CC1,-3.57%
8,O=C(Nc1ccccc1)C1(CCOc2ccccc2)CCN(Cc2ccc(O)c(Cl)c2)CC1,-2.8%
9,CCNC(=O)C1(CCOc2ccccc2)CCN(Cc2ccc(O)c(Cl)c2)CC1,6.23%
10,CCOC(=O)C1(CCOC)CCCN(Cc2ccc(Cl)cc2)C1 (configuration not stated),5.63%
11,C=CCOc1ccc(CN2CCC(CCOc3ccccc3)(C(=O)O)CC2)cc1Cl,-6.92%
12,C=CCOc1ccc(CN2CCC(CCOc3ccccc3)(C(=O)N3CCCC3)CC2)cc1Cl,-15.1%
13,CCOC(=O)C1(CCOc2ccccc2)CCN(Cc2ccc3[nH]c(=O)oc3c2)CC1,-10.9%
14,O=C(NC1CCCC1)C1(CCOc2ccccc2)CCN(Cc2ccc(O)c(Cl)c2)CC1,1.32%
15,CCOC(=O)C1(CCOC)CCN(Cc2ccc(O)c(Cl)c2)CC1,-6.28%
16,C=CCOc1ccc(CN2CCC(CCOc3ccccc3)(C(=O)N(C)CC)CC2)cc1Cl,-4.76%
17,C=CCOc1ccc(CN2CCC(CCOc3ccccc3)(C(=O)NC3CCCC3)CC2)cc1Cl,-5.23%
